From PubChem BioAssay
Active and inactive are the calls of the source.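 Rule for the calls: active = compound raising the membrane signal above positive-control mean plus 3 SD in both repeats, and a primary screen hit; inactive = the rest.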

Target: Short transient receptor potential channel 6 (Mus musculus) (UniProt Q61143)
Assay: TRPC6 potentiation by TRPC4 potentiator hits, confirmation, selectivity assay for TRPC4 potentiator project, HEK293 cells, membrane potential dye, duplicate (AID 434952)
Conditions: HEK293 TRPC6, membrane potential dye fluorescence, at 10 µM, maximal acetylcholine added after compound

Chain of Short transient receptor potential channel 6 (Mus musculus) (Q61143 whole entry, looked up): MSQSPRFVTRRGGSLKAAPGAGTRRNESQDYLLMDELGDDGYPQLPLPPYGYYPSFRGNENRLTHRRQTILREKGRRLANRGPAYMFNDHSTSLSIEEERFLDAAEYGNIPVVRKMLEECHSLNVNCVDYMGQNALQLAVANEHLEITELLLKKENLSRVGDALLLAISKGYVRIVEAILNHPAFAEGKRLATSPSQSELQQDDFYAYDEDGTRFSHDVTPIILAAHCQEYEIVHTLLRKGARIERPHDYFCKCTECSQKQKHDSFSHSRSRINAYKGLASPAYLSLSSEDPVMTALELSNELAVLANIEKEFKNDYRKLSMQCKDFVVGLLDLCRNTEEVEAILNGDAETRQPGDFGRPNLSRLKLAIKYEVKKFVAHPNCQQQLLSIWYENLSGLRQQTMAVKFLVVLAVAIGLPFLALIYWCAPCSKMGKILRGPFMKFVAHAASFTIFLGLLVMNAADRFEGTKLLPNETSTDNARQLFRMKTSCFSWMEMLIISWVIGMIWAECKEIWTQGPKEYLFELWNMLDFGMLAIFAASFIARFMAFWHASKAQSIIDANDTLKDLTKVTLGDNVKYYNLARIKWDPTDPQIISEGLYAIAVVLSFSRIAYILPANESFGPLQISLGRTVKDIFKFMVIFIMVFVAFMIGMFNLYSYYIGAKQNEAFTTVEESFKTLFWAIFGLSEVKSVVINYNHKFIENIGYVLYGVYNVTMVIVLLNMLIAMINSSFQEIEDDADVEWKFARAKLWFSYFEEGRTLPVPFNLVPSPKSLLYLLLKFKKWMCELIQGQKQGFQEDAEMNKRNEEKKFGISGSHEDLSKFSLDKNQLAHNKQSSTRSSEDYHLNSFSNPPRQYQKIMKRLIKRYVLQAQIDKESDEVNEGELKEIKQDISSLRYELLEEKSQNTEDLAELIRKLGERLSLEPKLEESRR

outcome, inactive:
COc1cc(C(F)(F)F)nc2c(Br)c(C(C)(C)C)nn12, COc1ccccc1N(C(=O)c1snc(C(N)=O)c1N)C(C(=O)NC1CCCC1)c1ccc2ncccc2c1 (stereo not given), CCc1c(C(=O)N2CCCN(C)CC2)csc1C, O=c1c2ccccc2nc(SCc2ccc([N+](=O)[O-])cc2)n1CCCO, CN1/C(=C\C(=O)C[n+]2ccc3ccccc3c2)C(C)(C)c2ccccc21, CN(C)CCCN(C(=O)c1ccc(S(=O)(=O)N2CCCC2)cc1)c1nc2c(F)cc(F)cc2s1, O=[N+]([O-])c1cccc(N(CC(O)CN2CCCC2)S(=O)(=O)c2ccccc2)c1 (stereo not given), Cc1cc(Nc2cccc(O)c2)c2ccccc2n1, COc1ccc(CN2CCN(Cc3ccc(C(F)(F)F)cc3)CC2)c(OC)c1, O=[N+]([O-])c1ccc(O)c(C2=NNC(c3ccccc3F)C2)c1 (stereo not given), Cn1c(-c2ccccc2)cnc1NCc1ccc(F)cc1, COc1nc(N=C(N)N)nc2ccc(C)cc12, CN(CC(=O)NC1CCCc2ccccc21)C1CCCCC1 (stereo not given), O=C(CSc1nnc(-c2ccc(Cl)cc2Cl)n1C1CCCCC1)N1CCCC1, Cc1ccc(Nc2cc(C)nc3c(C)cccc23)cc1, COc1cc(OC)c(C2N(C)c3ccccc3N2C)cc1OC, O=[N+]([O-])c1cccc(-c2nnc(C3CC3)o2)c1, O=C(NCCN1CCOCC1)c1cc2sccc2n1Cc1ccc(F)cc1, CN(C)CCCNc1c2ccccc2nc2ccccc12, COc1ccccc1Nc1nc(NCC2CCCO2)c2ccccc2n1 (stereo not given), CC12CCC(C/C1=N/OC(=O)c1cccc([N+](=O)[O-])c1)C2(C)C (stereo not given), CCN(CC)CCN(C(=O)c1ccccc1OC)c1nc2ccc(F)cc2s1, CCOc1ccccc1N(C(=O)c1snc(C(N)=O)c1N)C(C(=O)NCc1ccccc1)c1ccc(O)cc1 (stereo not given), Cc1cc([N+](=O)[O-])ccc1NCc1ccccc1, Cn1c(-c2ccc(F)cc2)cnc1NCc1ccc(F)cc1F, Nc1cc(N2CCCCC2)c([N+](=O)[O-])cc1Cl, CN(C)C(CNC(=O)c1cccc(C(F)(F)F)c1)c1ccco1 (stereo not given), COc1ccc(CN2CCN(C(=O)c3ccc(F)cc3)CC2)c(OC)c1, COCCn1c(SCc2ccccc2F)nc2ccccc2c1=O, COc1ccccc1C(=O)Nc1ccc2c(c1)CCCN2C(=O)c1cccs1, CCCCn1c(NCc2ccc(N(C)C)cc2)nc2ccccc21, COc1ccc([N+](=O)[O-])cc1NCc1ccco1, Cc1cc(C)c2nc(C)cc(N/N=C/c3ccc(O)cc3)c2c1, Cc1nn(C(=O)CNS(=O)(=O)c2ccccc2)c(C)c1Sc1ccc(Cl)cc1, Cc1n[nH]c(C)c1CCCCOc1ccccc1F, COC(=O)C1=C(C)N(Cc2ccccc2)C(=S)N[C@H]1c1ccccc1, CC1(c2ccccc2)CC(C)(C)N(C(=O)C2CCCO2)c2ccccc21 (stereo not given), CC(OC(=O)CNC(=O)c1ccccc1F)C(=O)Nc1nc(-c2ccccc2)cs1 (stereo not given), CC(OCC(O)CN(C)CCOc1ccccc1)c1ccc(Cl)cc1 (stereo not given), Cc1cc(-c2sccc2C)nc(-n2cccc2)n1
